Measurements from PubChem BioAssay.
Calls of active or inactive are those of the source.

Tests used:
[1] = system: PRMT1 (protein arginine N-methyltransferase 1); experiment: PRMT1 binders on small-molecule microarrays, primary screen, biochemical, small-molecule microarray, 635 nm fluorescence (AID 1088); settings: small-molecule microarray binding, higher = more signal;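 also: binding of Prmt1 protein to compounds spotted on small-molecule microarray slides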
[2] = yeast growth modulation, basal conditions, primary screen, YJM789 clinical isolate, OD600, 24 h (AID 1089);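 also: growth of clinical yeast isolate S. cerevisiae YJM 789 seeded 1000 cells per well; test concentration not given here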; settings: S. cerevisiae YJM789 growth, higher = more signal, called active from +8 up or from −8 down
[3] = fission yeast growth modulation, primary screen, strain 972, OD600, 24 h, no modulator (AID 1090);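 also: basal condition with compound alone and no growth modifier present; test concentration not given here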; settings: S. pombe 972 growth, higher = more signal, called active from +8 up or from −8 down
[4] = S. cerevisiae growth modulation with rapamycin, primary screen, strain BY4716, OD600, 96 h (AID 1091); settings: higher = more signal, called active from +8 up or from −8 down; also: test concentration not given here
[5] = biological target: Torsin-1A-interacting protein 2 (Homo sapiens) (UniProt Q8NFQ8); experiment: LULL1 binders on small-molecule microarray, primary screen, cell lysate, human LULL1 lysate, 635/667 nm fluorescence (AID 1092); settings: hLULL1 lysate binding, 635 nm fluorescence, higher = more signal;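 also: probe is lysate of COS7 cells overexpressing human LULL1; score merges per-feature 667 nm fluorescence with signal-to-noise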
Torsin-1A-interacting protein 2 (Homo sapiens), sequence (Q8NFQ8 whole entry, looked up): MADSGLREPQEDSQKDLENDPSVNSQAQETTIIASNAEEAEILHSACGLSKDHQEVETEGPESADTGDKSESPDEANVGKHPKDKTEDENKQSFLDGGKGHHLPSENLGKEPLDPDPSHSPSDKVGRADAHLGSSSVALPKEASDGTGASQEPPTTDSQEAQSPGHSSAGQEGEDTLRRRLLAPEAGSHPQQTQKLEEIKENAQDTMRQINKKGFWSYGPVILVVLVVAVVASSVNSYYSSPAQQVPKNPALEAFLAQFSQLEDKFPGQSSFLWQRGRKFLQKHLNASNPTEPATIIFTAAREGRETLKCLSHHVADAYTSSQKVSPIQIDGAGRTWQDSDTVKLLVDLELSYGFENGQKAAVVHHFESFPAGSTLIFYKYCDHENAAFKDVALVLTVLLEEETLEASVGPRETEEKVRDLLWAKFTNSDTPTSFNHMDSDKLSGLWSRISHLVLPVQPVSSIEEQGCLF

[6] = E. coli growth modulation, two-sided OD650, primary screen, E. coli filamentation project, strain DRC41, 24 h (AID 1093); settings: OD650, 24 h, higher = more signal, called active from +8 up or from −8 down;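 also: MC1000 strain lacking acrAB efflux and sulA so SOS filamentation is blocked; test concentration not given here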
[7] = small-molecule microarray binders of probe aLefty2, primary screen, biochemical, biotinylated probe, 635/667 nm fluorescence (AID 1094); settings: higher = more signal;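 also: score merges spot fluorescence near 667 nm with spot signal-to-noise ratio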
[8] = system: Noggin (protein binding on small-molecule microarray); experiment: Noggin binders on small-molecule microarray, primary screen, biochemical, 635/667 nm fluorescence (AID 1095); settings: 635 nm fluorescence, higher = more signal;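 also: score merges 667 nm feature fluorescence with signal to noise over triplicate slides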
[9] = biological target: Neurogenic locus notch homolog protein 3 (Homo sapiens) (UniProt Q9UM47); experiment: NOTCH3 binders on small-molecule microarray, primary screen, biochemical, 635/667 nm fluorescence (AID 1096); settings: NOTCH3 binding, 635 nm fluorescence, higher = more signal
Neurogenic locus notch homolog protein 3 (Homo sapiens), sequence (Q9UM47 whole entry, looked up): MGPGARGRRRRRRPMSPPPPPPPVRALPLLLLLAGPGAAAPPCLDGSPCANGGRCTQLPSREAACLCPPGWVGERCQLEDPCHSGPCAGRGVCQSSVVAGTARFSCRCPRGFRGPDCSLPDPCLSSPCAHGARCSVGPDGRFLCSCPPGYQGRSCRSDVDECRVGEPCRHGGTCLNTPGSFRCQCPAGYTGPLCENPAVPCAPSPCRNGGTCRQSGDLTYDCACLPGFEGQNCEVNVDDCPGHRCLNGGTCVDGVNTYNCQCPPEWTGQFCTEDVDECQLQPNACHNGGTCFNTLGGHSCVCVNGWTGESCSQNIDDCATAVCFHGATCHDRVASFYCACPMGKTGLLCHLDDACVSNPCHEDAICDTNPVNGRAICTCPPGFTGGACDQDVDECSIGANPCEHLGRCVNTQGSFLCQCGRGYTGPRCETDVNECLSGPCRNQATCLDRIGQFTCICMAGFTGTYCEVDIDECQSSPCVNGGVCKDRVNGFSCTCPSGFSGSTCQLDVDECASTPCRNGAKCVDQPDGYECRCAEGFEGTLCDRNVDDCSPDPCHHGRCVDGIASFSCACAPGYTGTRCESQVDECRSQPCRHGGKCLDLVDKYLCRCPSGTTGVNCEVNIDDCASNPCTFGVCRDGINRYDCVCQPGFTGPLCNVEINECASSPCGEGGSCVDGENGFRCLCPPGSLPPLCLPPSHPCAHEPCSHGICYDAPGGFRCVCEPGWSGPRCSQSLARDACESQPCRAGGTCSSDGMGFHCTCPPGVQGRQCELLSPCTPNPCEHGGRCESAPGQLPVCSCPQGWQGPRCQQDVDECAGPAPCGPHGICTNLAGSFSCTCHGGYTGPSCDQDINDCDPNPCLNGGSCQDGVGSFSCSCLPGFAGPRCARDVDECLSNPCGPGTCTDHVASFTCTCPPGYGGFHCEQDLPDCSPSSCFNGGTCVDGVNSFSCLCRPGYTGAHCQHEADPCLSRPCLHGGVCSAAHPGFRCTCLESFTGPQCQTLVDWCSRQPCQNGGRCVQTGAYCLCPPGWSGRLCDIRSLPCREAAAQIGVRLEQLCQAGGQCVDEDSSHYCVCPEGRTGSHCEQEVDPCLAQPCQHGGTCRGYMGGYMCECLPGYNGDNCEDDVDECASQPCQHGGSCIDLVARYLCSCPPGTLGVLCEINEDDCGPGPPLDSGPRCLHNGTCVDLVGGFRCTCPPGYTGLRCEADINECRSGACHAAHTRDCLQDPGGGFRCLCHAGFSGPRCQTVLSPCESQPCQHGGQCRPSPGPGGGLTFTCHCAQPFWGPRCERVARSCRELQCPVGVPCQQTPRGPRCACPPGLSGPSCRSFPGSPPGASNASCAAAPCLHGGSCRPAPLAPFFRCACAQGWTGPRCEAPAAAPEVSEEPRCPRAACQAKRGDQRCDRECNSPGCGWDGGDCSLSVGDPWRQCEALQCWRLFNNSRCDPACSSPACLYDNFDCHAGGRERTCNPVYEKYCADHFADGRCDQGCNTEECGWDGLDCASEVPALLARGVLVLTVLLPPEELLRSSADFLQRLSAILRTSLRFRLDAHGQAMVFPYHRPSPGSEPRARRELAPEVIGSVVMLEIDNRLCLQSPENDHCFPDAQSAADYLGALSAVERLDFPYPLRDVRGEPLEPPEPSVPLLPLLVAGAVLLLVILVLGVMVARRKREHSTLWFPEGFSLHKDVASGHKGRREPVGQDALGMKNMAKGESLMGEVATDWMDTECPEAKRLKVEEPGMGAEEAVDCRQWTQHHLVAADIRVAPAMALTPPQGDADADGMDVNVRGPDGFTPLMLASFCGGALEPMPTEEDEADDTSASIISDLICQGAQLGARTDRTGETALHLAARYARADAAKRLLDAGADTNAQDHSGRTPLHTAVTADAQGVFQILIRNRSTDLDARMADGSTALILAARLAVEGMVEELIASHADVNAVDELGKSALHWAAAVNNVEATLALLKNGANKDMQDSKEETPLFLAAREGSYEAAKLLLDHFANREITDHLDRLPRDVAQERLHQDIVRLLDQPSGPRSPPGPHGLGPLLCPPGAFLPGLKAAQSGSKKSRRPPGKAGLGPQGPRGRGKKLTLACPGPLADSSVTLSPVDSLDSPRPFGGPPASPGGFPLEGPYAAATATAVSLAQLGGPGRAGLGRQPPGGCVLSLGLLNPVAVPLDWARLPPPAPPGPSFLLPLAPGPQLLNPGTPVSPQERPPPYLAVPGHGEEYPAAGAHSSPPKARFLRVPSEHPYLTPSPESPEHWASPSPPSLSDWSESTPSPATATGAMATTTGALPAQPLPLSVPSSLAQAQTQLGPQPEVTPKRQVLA

[10] = small-molecule microarray binders of probe aEGFR, primary screen, biochemical, biotinylated probe, 635/667 nm fluorescence (AID 1097); settings: higher = more signal;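 also: probe is a biotinylated anti-EGFR antibody binding compounds printed on slides; score combines fluorescence near 667 nm and signal to noise of each spot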
[11] = system: Plasmodium falciparum Sir2 (PF13_0152, Sir2A); experiment: pfSir2 binders on small-molecule microarrays, primary screen, biochemical, small-molecule microarray, 635 nm fluorescence (AID 1098); settings: small-molecule microarray binding, fluorescence 635 nm; higher = more signal;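 also: score merges spot fluorescence intensity with its signal-to-noise ratio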
[12] = small-molecule microarray binders of probe aDKK1, primary screen, biochemical, biotinylated probe, 635/667 nm fluorescence (AID 1099); settings: higher = more signal;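 also: score merges 667nm spot fluorescence with signal to noise across triplicate slides; reference of the scale not given here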
[13] = small-molecule microarray binders of probe aCHRDL2, primary screen, biochemical, biotinylated probe, 635/667 nm fluorescence (AID 1100); settings: higher = more signal
[14] = splicing luciferase reporter signal modulators, primary screen, spliceosome inhibition project, cell-based, HEK293, splice +/- reporter (AID 1101); settings: luminescence, 24 h, higher = more signal, called active from +8 up or from −8 down;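 also: HEK293 cells carrying a splicing-competent luciferase reporter gene; test concentration not given here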
[15] = biological target: Fibroblast growth factor 10 (Homo sapiens) (UniProt O15520); experiment: FGF10 binders on small-molecule microarrays, primary screen, biochemical, small-molecule microarray, 635 nm fluorescence (AID 1102); settings: FGF10 binding, fluorescence 635 nm, higher = more signal
Fibroblast growth factor 10 (Homo sapiens), sequence (O15520 whole entry, looked up): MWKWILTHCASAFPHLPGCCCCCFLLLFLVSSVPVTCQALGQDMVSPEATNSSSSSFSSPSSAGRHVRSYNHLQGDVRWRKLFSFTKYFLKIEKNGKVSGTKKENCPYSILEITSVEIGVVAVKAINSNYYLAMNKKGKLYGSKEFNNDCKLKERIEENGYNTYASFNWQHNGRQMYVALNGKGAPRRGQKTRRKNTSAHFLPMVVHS

[16] = system: glycogen synthase kinase-3 (GSK3A per assay name; protocol says GSK3B); experiment: GSK3 binders on small-molecule microarrays, primary screen, biochemical, small-molecule microarray, 635 nm fluorescence, GSK3A (AID 1103); settings: small-molecule microarray binding, fluorescence 635 nm; higher = more signal; also: the record names both GSK3A and GSK3B
[17] = biological target: Epidermal growth factor receptor (Homo sapiens) (UniProt P00533); experiment: EGFR binders on small-molecule microarrays, primary screen, biochemical, small-molecule microarray, 635 nm fluorescence (AID 1104); settings: EGFR binding, higher = more signal;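 also: score merges 667 nm emission intensity with spot signal to noise over triplicate slides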
Epidermal growth factor receptor (Homo sapiens), sequence (P00533 whole entry, looked up): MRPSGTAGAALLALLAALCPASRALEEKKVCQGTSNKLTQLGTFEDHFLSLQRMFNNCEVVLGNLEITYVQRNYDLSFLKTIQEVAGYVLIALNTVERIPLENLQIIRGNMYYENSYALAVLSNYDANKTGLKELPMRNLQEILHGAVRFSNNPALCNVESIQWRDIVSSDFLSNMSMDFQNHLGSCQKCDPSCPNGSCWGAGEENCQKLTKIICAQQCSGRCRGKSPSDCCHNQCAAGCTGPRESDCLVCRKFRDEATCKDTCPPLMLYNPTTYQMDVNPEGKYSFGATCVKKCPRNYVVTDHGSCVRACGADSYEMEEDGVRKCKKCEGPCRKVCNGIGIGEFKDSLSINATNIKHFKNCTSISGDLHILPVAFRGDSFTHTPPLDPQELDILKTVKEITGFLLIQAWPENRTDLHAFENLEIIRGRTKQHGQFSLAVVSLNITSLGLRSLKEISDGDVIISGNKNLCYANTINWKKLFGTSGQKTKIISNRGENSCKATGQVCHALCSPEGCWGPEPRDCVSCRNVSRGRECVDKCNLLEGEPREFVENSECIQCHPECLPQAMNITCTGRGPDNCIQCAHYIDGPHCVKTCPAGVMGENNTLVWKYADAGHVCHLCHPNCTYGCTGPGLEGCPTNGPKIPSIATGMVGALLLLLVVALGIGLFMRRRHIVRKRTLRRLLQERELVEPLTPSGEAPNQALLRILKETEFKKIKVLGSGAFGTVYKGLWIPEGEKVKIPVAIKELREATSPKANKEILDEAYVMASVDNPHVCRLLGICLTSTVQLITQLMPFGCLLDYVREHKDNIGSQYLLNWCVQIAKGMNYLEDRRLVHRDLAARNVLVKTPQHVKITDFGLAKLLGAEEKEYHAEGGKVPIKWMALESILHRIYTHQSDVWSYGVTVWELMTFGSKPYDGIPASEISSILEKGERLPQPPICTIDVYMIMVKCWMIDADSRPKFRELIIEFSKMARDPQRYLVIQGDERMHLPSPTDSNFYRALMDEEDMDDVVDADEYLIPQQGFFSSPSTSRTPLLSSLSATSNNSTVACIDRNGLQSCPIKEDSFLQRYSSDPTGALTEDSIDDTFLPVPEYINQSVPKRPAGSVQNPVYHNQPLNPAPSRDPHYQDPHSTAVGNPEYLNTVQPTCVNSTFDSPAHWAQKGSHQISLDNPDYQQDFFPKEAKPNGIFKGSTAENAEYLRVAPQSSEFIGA

[18] = biological target: Follistatin-related protein 3 (Homo sapiens) (UniProt O95633); experiment: FSTL3 binders on small-molecule microarrays, primary screen, biochemical, small-molecule microarray, 635 nm fluorescence (AID 1105); settings: FSTL3 binding, higher = more signal;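 also: score merges emission near 667 nm and signal to noise per printed spot across three slides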
Follistatin-related protein 3 (Homo sapiens), sequence (O95633 whole entry, looked up): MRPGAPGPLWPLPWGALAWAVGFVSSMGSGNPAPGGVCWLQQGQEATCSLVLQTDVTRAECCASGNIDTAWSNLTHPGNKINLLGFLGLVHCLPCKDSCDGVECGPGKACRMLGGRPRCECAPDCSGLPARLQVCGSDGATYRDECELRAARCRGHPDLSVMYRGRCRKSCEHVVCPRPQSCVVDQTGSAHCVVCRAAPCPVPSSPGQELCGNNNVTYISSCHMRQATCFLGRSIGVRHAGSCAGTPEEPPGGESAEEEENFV

[19] = biological target: Dickkopf-related protein 1 (Homo sapiens) (UniProt O94907); experiment: DKK1 binders on small-molecule microarrays, primary screen, biochemical, small-molecule microarray, 635 nm fluorescence scan (AID 1106); settings: DKK1 binding, higher = more signal;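 also: score merges emission near 667 nm with signal to noise over three replicate slides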
Dickkopf-related protein 1 (Homo sapiens), sequence (O94907 whole entry, looked up): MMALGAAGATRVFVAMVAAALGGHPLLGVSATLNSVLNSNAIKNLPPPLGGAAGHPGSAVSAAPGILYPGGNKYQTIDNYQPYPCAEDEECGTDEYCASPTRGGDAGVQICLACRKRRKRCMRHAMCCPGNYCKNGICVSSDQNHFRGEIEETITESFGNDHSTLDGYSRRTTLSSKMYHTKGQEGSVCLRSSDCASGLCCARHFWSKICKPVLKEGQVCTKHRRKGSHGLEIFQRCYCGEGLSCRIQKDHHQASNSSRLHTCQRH

[20] = system: Inhibin beta A chain (activin A); experiment: INHBA (activin A) binders on microarrays, primary screen, biochemical, small-molecule microarray, 635 nm fluorescence scan (AID 1107); settings: small-molecule microarray binding, higher = more signal;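 also: mouse activin A protein probed at 4.33 µg/mL on printed slides; score merges bound-protein fluorescence near 667 nm with spot signal-to-noise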

SMILES	composite z-score [1]	z-score [2]	z-score [3]	z-score [4]	composite z-score [5]	z-score [6]	composite z-score [7]	composite z-score [8]	composite z-score [9]	composite z-score [10]	composite z-score [11]	composite z-score [12]	composite z-score [13]	z-score [14]	composite z-score [15]	composite z-score [16]	composite z-score [17]	composite z-score [18]	composite z-score [19]	composite z-score [20]
C=CCC(OC(C)=O)[C@@H]1[C@@H](N(Cc2ccc(-c3cccc(C(F)(F)F)c3)o2)C(=O)c2cccc3ccccc23)c2cc(OCCCO)ccc2N1C(=O)c1ccc2ccccc2n1 (stereo not given in full)	0.24	0.75 (inactive)	0.835 (inactive)	0.356 (inactive)	-0.039	-0.746 (inactive)	-0.0209	-0.029	-0.684	-0.132	0.765	-0.262	0.52	-1.29 (inactive)	0.0448	-0.684	-0.117	0.113	0.144	1.47
O=C1OCCC/C=C\[C@H]2OC34C=CCN(Cc5ccccc5)C(=O)[C@H]3N(CCCCCO)C(=O)[C@@H]4C12 (stereo not given in full)	1.01	-1.05 (inactive)	-2.16 (inactive)	15.7 (active)	3.13	0.549 (inactive)	-0.166	-0.773	-0.0471	-0.245	1.21	-0.312	0.312	-0.0325 (inactive)	-0.744	-0.823	-1.1	-0.808	-0.663	0.933
NC(=O)NCC#Cc1ccc2c(c1)[C@]1(C(=O)N2)[C@H](C(=O)N2CCCCCCC2)[C@H]2C(=O)O[C@H](c3ccccc3)[C@H](c3ccccc3)N2[C@@H]1c1ccc(O)cc1	1.55	0.463 (inactive)	1.06 (inactive)	1.47 (inactive)	2.56	-0.284 (inactive)	1.65	1.85	1.15	0.944	1.63	2.7	1.47	-0.15 (inactive)	1.4	0.919	1.27	1.51	1.63	1.49
C=C(CCCC)C(=O)CC[C@H](OC(=O)c1cccnc1)c1ccc(CO)o1	1.55	-0.697 (inactive)	-0.176 (inactive)	-0.036 (inactive)	2.07	-0.0138 (inactive)	0	1.47	1.13	0.045	1.3	-0.013	-0.519	0.981 (inactive)	1.13	1.17	0.266	1.3	1.36	1.19
CC(C)C(=C=CC[C@@H](O)c1ccc(OCCO)cc1)CCO	0.693	-1.21 (inactive)	-1.32 (inactive)	-1.4 (inactive)	-0.0081	1.23 (inactive)	-0.225	0.96	0.271	-0.146	0.959	-0.233	0.0776	-0.35 (inactive)	0.688	-0.579	-0.395	0.196	-0.117	0.516
CC(C)N1CC=CC23O[C@@H]4C=CCCOC(=O)C4[C@H]2C(=O)N(CCCCCO)[C@@H]3C1=O (stereo not given in full)	0.08	-0.0489 (inactive)	-0.0017 (inactive)	-0.569 (inactive)	0.988	0.447 (inactive)	-0.242	0.154	-0.23	-0.236	1.58	-0.188	0.317	-0.0254 (inactive)	-0.347	-1.26	-0.575	-0.749	-1.06	0.559
COC(=O)[C@@]1(Cc2ccc(F)cc2)[C@H]2c3cc(C(=O)N(C)C)n(CCn4cc([N+](=O)[O-])nc4C)c3C[C@H]2CN1C(=O)c1ccccc1	-0.394	0.126 (inactive)	0.713 (inactive)	0.942 (inactive)	2.87	-1.66 (inactive)	0.12	-0.885	-0.455	-0.0039	0.445	0.539	0.648	1.11 (inactive)	-0.279	0.0339	-0.0789	-0.445	-0.145	0.894
C=CC[C@@]1(C(=O)O)N=C(c2ccc(OCCCO)cc2)O[C@@H]1c1ccccc1CN=[N+]=[N-]	0.753	-1.23 (inactive)	-2.27 (inactive)	-1.95 (inactive)	3.34	0.788 (inactive)	0.0806	0.373	0.942	0.0209	0.802	0.682	0.062	-1.38 (inactive)	0.397	0.828	0.583	1.17	0.592	1.15
CC(=O)c1ccc(C(O)C2C=CC3C(=O)NC(=O)C3N2Nc2ccc(Cl)cc2Cl)cc1 (stereo not given)	-0.002	0.727 (inactive)	0.973 (inactive)	1.14 (inactive)	3	-1.08 (inactive)	0.0277	-0.742	0.424	-0.0828	0.366	0.947	1.02	0.58 (inactive)	0.554	-0.454	0.0262	0.141	-0.291	1.03
COc1ccc([Si](C)(C)[C@H]2[C@H](CCO)O[C@@]3(C(=O)N(Cc4ccc(N5CCOC5=O)cc4)c4ccccc43)[C@@H]2C)cc1	1.06	3.62 (inactive)	0.623 (inactive)	35.9 (active)	1.27	0.816 (inactive)	-0.139	0.0178	0.287	-0.315	0.901	-0.0663	0.171	-1.15 (inactive)	-0.0921	-0.155	-0.197	-0.0181	-0.524	0.416
